Test results from PubChem BioAssay (EPA / NIEHS).
Results filed as inconclusive are left out. The source made the active and inactive calls. Rule for the calls, unless noted: active = hit-call score of the fitted dose curve at least 0.9, where 1 is the maximum; inactive = score below 0.9. Peptide text beside a SMILES is read from it.

Legend:
[1] = CCTE_Shafer_MEA_acute_burst_number: CCTE's Neural Acute Assay for Single-Electrode Bursts, Shafer Lab (AID 2284013)
In short: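 Percent change in single-electrode burst number per well, from 40-min recordings taken before and after adding compound (0.03-40 uM) to primary rat cortical neurons on MEA plates at DIV 13 or 15, 37 C.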

[2] = CCTE_Shafer_MEA_acute_burst_duration_mean: CCTE's Neural Acute Assay for Mean Burst Duration, Shafer Lab (AID 2284014);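 note: hits are decreases in mean burst duration relative to DMSO controls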
In short: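 Rat cortical cultures, DIV 13/15; 40 min baseline, then 40 min with compound (0.03-40 uM), 37 C. Spikes: 300-5000 Hz band-pass, 8x rms threshold. Read-out: % change in mean single-electrode burst duration, DMSO-referenced, loss direction.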

[3] = CCTE_Shafer_MEA_acute_per_burst_spike_number_mean: CCTE's Neural Acute Assay for Average Number of Spikes Per Burst, Shafer Lab (AID 2284015);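 note: hits are decreases in mean spikes per burst versus baseline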
In short: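 We recorded spontaneous network firing of rat cortical neurons for 40 min before and 40 min during exposure to compound at 0.03-40 uM, at 37 C. Spikes were detected adaptively at 8x rms noise, and the change in average spikes per burst was fitted against DMSO.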

[4] = CCTE_Shafer_MEA_acute_interburst_interval_mean: CCTE's Neural Acute Assay for Mean Interburst Interval, Shafer Lab (AID 2284016);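 note: percent change of mean interburst interval versus each well's own pre-dose baseline; curves fitted for decrease in interburst interval relative to DMSO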
In short: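 MEA recording of spontaneous network bursting in primary rat cortical cultures; mean interburst interval was compared before and after a 40-min compound exposure (0.03-40 uM) and expressed as percent change, relative to DMSO.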

[5] = CCTE_Shafer_MEA_acute_burst_percentage_mean: CCTE's Neural Acute Assay for Percentage of Spikes in a Burst, Shafer Lab (AID 2284017);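 for AC50: curve fitted for loss of signal so potency reflects decreased burst percentage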
In short: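 Compounds were tested at 0.03-40 uM on primary rat cortical neuron networks grown over microelectrodes, with at least three wells per compound. Spontaneous firing was recorded for 40 min before and 40 min after dosing, and the change in burst percentage was computed per well.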

[6] = CCTE_Shafer_MEA_acute_burst_percentage_std: CCTE's Neural Acute Assay for Standard Deviation of Burst Percentage, Shafer Lab (AID 2284018);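 note: fitted in the negative direction so actives lower burst percentage SD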
In short: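 Rat primary cortical neurons on 48-well MEAs, DIV 13 or 15, 37 C. 40-min baseline then 40-min recording with compound (0.03-40 uM); well-level SD of per-electrode burst spike percentage, expressed as percent change from baseline.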

[7] = CCTE_Shafer_MEA_acute_per_network_burst_spike_number_mean: CCTE's Neural Acute Assay for Average Number of Spikes in a Network Burst, Shafer Lab (AID 2284019);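 for AC50: curve fitted for loss of signal so actives reduce spikes per network burst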
In short: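 Rat cortical cultures, DIV 13/15; spike threshold 8x rms noise, 300-5000 Hz band-pass, 12.5 kHz sampling; wells need >/= 10 active electrodes. Compound 0.03-40 uM, 40 min, 37 C; % change vs own baseline, DMSO negative control.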

[8] = CCTE_Shafer_MEA_acute_per_network_burst_spike_number_std: CCTE's Neural Acute Assay for Standard Deviation of Number of Spikes in a Network Burst, Shafer Lab (AID 2284020);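 note: fitted for decrease in spike-number SD versus DMSO so actives lower it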
In short: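 Rat cortical cultures, DIV 13/15, 37 C; 20-min stabilisation, 40-min baseline, compound 0.03-40 uM, 40-min re-record. Spikes detected at 8x rms noise (300-5000 Hz band-pass). Readout: % change from baseline in per-burst spike-number SD.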

[9] = CCTE_Shafer_MEA_acute_per_network_burst_electrodes_number_mean: CCTE's Neural Acute Assay for Mean Number of Electrodes in a Network Burst, Shafer Lab (AID 2284021);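 note: curves fitted for decreases only so hits reduce electrodes per burst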
In short: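 Rat primary cortical neurons on 48-well MEAs, DIV 13 or 15, were treated at 0.03-40 uM. Spikes were detected at 8x rms noise and recorded at 37 C. The mean electrodes per network burst in a 40 min exposure recording was expressed as percent change from a 40 min baseline.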

[10] = CCTE_Shafer_MEA_acute_network_burst_percentage: CCTE's Neural Acute Assay for Percentage of Network Bursts, Shafer Lab (AID 2284022);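 note: curves fitted for loss so actives lower network burst percentage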
In short: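 Rat primary cortical neuron networks on 48-well MEA plates, DIV 13 or 15, treated acutely with compound (0.03-40 uM, at least three wells). Percent of spikes within network bursts compared between 40-min recordings before and during exposure at 37 C, expressed as percent change.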

[11] = CCTE_Shafer_MEA_acute_cross_correlation_area: CCTE's Neural Acute Assay for Area of Cross Correlation, Shafer Lab (AID 2284024);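 note: curves fitted for loss of cross-correlation area so actives lower synchrony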
In short: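 Rat primary cortical neurons on 48-well MEA, DIV 13 or 15; compounds 0.03-40 uM. Baseline and post-exposure 40 min recordings at 37 C; percent change in area under pooled inter-electrode cross-correlation near zero lag, relative to DMSO.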

[12] = CCTE_Shafer_MEA_acute_cross_correlation_HWHM: CCTE's Neural Acute Assay for Cross Correlation at Half Width at Half Maximum, Shafer Lab (AID 2284026);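 note: percent change per well from pre-dose baseline in spike cross-correlogram half width; hits are a decrease in cross-correlogram half width relative to DMSO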
In short: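 Rat primary cortical neurons on 48-well MEA plates; 40-min baseline and 40-min post-exposure recordings at 37 C on DIV 13 or 15, compounds 0.03-40 uM. Spikes detected at 8x rms noise; percent change in cross-correlogram HWHM per well vs baseline.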

[13] = CCTE_Shafer_MEA_acute_synchrony_index: CCTE's Neural Acute Assay for Synchrony, Shafer Lab (AID 2284027);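 note: network synchrony index of spontaneous spiking in primary rat cortical neurons on MEAs; fitted for loss of signal so actives lower synchrony relative to DMSO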
In short: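 The synchrony index is taken as percent change per well between a 40 min baseline and a 40 min recording with compound (0.03–40 uM), at 37C. Rat cortical cultures on multiwell MEAs at DIV 13 or 15, spike threshold 8× rms noise.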

[14] = biological target: Estrogen receptor (Homo sapiens) (UniProt P03372); assay: CCTE_Deisenroth_AIME_384WELL_LUC_Active: CCTE's 384-well Estrogen Receptor Transactivation Assay with AIME metabolic competence (ERTA luciferase; metabolism positive), Deisenroth Lab (AID 2284030; active = hit-call score of the fitted dose curve at least 0.9, where 1 is the maximum)
In short: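 Chemicals (10-point, 0.002-200 uM) were first incubated 2 hours with alginate-immobilized induced male Sprague Dawley rat liver S9. The conditioned medium was then applied to VM7Luc4E2 cells for 24 hours, with ER luciferase induction read by luminescence relative to 17beta-estradiol.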

[15] = biological target: Estrogen receptor (Homo sapiens) (UniProt P03372); assay: CCTE_Deisenroth_AIME_96WELL_LUC_Active: CCTE's 96-well Estrogen Receptor Transactivation Assay with AIME metabolic competence (ERTA luciferase; metabolism positive), Deisenroth Lab (AID 2284023; active = hit-call score of the fitted dose curve at least 0.9, where 1 is the maximum)
In short: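 Metabolism-positive mode: induced rat hepatic S9 in alginate microspheres conditions test solutions (0.002 - 200 uM, 10 points) for 2 hours. VM7Luc4E2 ER luciferase reporter cells then exposed 24 h; positive-direction fit against 17beta-estradiol, n=4 typical.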

[16] = biological target: Estrogen receptor (Homo sapiens) (UniProt P03372); assay: CCTE_Deisenroth_AIME_96WELL_LUC_Inactive: CCTE's 96-well Estrogen Receptor Transactivation Assay without AIME metabolic competence (ERTA luciferase; metabolism negative), Deisenroth Lab (AID 2284025; active = hit-call score of the fitted dose curve at least 0.9, where 1 is the maximum)
In short: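 Metabolism-negative arm: chemicals (0.002–200 uM, 10 points) incubated 2 h with alginate-water microspheres, then medium moved onto VM7Luc4E2 cells for 24 h luciferase read-out. Positive direction vs 17beta-estradiol; n≥4 experiments.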

[17] = CCTE_Deisenroth_AIME_96WELL_CTox_Active: Cytotoxicity Assessment (CTOX) in CCTE's 96-well Estrogen Receptor Transactivation Assay with AIME metabolic competence (metabolism positive), Deisenroth Lab (AID 2284028; active = hit-call score of the fitted dose curve at least 0.9, where 1 is the maximum)
In short: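 Cytotoxicity in VM7Luc4E2 breast cells after 24 h exposure to medium from a 2 h metabolic pre-incubation with induced rat hepatic S9 in alginate microspheres; fluorescent live-cell protease readout, 10-point series 0.002–200 uM, n=4.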

Measured: AC50

Sequence of Estrogen receptor (Homo sapiens) (P03372 whole entry, looked up): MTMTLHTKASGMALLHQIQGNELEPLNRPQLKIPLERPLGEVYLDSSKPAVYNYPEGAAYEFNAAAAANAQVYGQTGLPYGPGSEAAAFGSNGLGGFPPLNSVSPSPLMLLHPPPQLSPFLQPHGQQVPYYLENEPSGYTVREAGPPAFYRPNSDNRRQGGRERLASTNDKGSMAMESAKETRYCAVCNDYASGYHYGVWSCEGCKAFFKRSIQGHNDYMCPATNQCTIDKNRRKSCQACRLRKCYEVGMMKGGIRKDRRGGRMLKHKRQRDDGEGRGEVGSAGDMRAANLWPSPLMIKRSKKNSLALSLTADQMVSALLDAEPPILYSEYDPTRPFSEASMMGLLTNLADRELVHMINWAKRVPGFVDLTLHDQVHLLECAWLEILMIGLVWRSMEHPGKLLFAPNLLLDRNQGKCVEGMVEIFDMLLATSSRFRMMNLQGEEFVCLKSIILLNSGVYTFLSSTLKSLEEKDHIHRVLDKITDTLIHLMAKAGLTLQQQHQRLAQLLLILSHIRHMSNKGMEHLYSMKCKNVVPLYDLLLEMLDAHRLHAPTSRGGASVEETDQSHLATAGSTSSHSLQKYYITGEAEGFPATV

CC(C)C(=O)OCCc1ccccc1
active: [9] 0.0213 µM
inactive: [1] | [2] | [3] | [4] | [5] | [6] | [7] | [8] | [10] | [11] | [12] | [13]

CCCCNC(=S)NCCCC
inactive: [14]

Nc1cccc(N)n1
active: [1] 0.003 µM | [3] 0.0154 µM | [5] 0.003 µM | [6] 0.003 µM | [7] 0.0456 µM | [8] 0.0117 µM | [10] 0.00318 µM | [13] 0.003 µM
inactive: [2] | [4] | [9] | [11] | [12]

CCCCCCCCCC(C)=O
inactive: [14]

CC(C)c1cc(C(C)C)cc(C(C)C)c1
inactive: [14]

CC(CCC(=O)O)(c1ccc(O)cc1)c1ccc(O)cc1
inactive: [1] | [2] | [3] | [4] | [5] | [6] | [7] | [8] | [9] | [10] | [11] | [12] | [13]
active: [14] 100 µM

CC1(C)[C@@H]2CC[C@@]1(C)C(=O)C2
inactive: [14]

CCCCCCCCCCCCc1ccc(O)cc1
active: [14] 0.804 µM

C/C=C/C=C/CCCCCCCO
inactive: [14]

CCCC(CC)c1ccccc1 (stereo unspecified)
inactive: [14]

CCCCCCCCCC[N+](C)(CCCCCCCCCC)CCC[Si](OC)(OC)OC
inactive: [14]

COC(=O)c1ccccc1C
inactive: [14]

CCCCCC[C@@H](O)C/C=C\CCCCCCCC(=O)OCC(O)CO (stereo partly specified)
inactive: [14]

CCCCCCOc1ccc(N)cc1
inactive: [14]

CCCCCCCCC(CO)CCCCCC (stereo unspecified)
inactive: [14]

CC1=NN(c2ccc(S(=O)(=O)O)cc2)C(=O)C1N=Nc1ccccc1 (stereo unspecified)
inactive: [14]

CCCCNS(=O)(=O)c1ccccc1
inactive: [14]

Cc1cccc(C(C)(C)C)c1O
active: [16] 121 µM
inactive: [15] | [17]

CCC1COC(=O)O1 (stereo unspecified)
inactive: [14]

c1ccc(Nc2cccc3ccccc23)cc1
inactive: [6] | [7] | [9]
active: [1] 1.25 µM | [2] 15 µM | [3] 5.6 µM | [4] 11.7 µM | [5] 4.86 µM | [8] 1.86 µM | [10] 27.8 µM | [15] 17.7 µM | [11] 0.465 µM | [16] 12.7 µM | [12] 5.12 µM | [13] 8.24 µM

O=C(O)C1CCC(C(=O)O)CC1 (stereo unspecified)
inactive: [14]

CC(C)(C)N
inactive: [14]

Nc1nc(N)nc(-c2ccccc2)n1
inactive: [1] | [2] | [3] | [4] | [5] | [6] | [7] | [8] | [9] | [10] | [11] | [12] | [13]

CCC(C)(O)CCCC(C)C (stereo unspecified)
inactive: [14]

O=C(O)CC(C(=O)O)S(=O)(=O)O (stereo unspecified)
inactive: [14]

C=CCOC(=O)c1ccc(C(=O)OCC=C)c(C(=O)OCC=C)c1
inactive: [14]

CCCCNS(=O)(=O)c1ccc(C)cc1
inactive: [14]

O=c1c(O)c(-c2ccc(O)cc2O)oc2cc(O)cc(O)c12
active: [14] 133 µM

C[Si](C)(C)N[Si](C)(C)C
inactive: [14]

CC/C=C\CCOC(=O)c1ccccc1O
inactive: [1] | [2] | [3] | [5] | [6] | [8] | [9] | [10] | [11] | [12] | [13]
active: [4] 15 µM | [7] 0.003 µM

O=C(Nc1ccccc1)c1cc(Cl)ccc1O
inactive: [14]

CCCCCCCCCCCC(=O)N(C)CC(=O)O
inactive: [1] | [2] | [11]
active: [3] 2.9 µM | [4] 22.8 µM | [5] 20.2 µM | [6] 0.0576 µM | [7] 0.613 µM | [8] 14.6 µM | [9] 2.9 µM | [10] 23.1 µM | [12] 21.6 µM | [13] 21.9 µM

CO[Si](C)(C)OC
inactive: [14]

COC(=O)[C@H](Cc1ccccc1)NC(=O)[C@@H](N)CC(=O)O (H-Asp-Phe-OMe)
inactive: [1] | [2] | [3] | [4] | [5] | [6] | [7] | [8] | [10] | [11] | [12] | [13] | [14]
active: [9] 15 µM
